Potency data for 23 compounds are collected here from PubChem BioAssay (NCATS).

Molecules are shown by their SMILES. Records with an inconclusive call do not appear. The source made the active and inactive calls. Calls come from the whole dose curve; as a rule, active = well fitted inhibition curve with a large enough effect; inconclusive = small, poorly fitted or top-dose-only effect; inactive = flat fitted curve, though single readings scatter.

Holding throughout (assay): qHTS profiling for inhibitors of Plasmodium falciparum proliferation (AID 504749); note: nearly all actives have a fitted effect of over 60% in size
What all share (conditions): P. falciparum in erythrocytes, SYBR Green DNA, 72 h; series mostly up to 28.7 µM

The subject of assay [1] is FAB9. Put shortly:
(§1)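 P. falciparum-infected erythrocytes (0.3% parasitemia, 2.5% hematocrit final) were exposed to compounds for 72 h at 37 C in 5% CO2, then lysed with SYBR Green buffer overnight at room temperature; parasite DNA fluorescence was normalized to artemisinin and DMSO controls.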

In assay [2] the test system is GB4. Put shortly:
as §1

Assay [3] concerns HB3. The procedure, abridged: as §1
For assay [4], the system named is ICS. The procedure, abridged: as §1
The subject of assay [5] is JCK. The procedure, abridged: as §1
Assay [6] concerns N140. The procedure, abridged: as §1
Assay [7] has as its system P93_24. Put shortly:
as §1

Assay [8] deals with P94_40. Put shortly:
as §1

In assay [9] the test system is PAD. The procedure, abridged: as §1
Assay [10] concerns PC15. Put shortly: as §1
Potency is the fitted concentration of half-maximal effect.

As for `Oc1cccc[c]1[Hg][Cl]`, the Potency was 10 µM (active) in assay [1]; 4.26 µM (active) in assay [2]; 10 µM (active) in assay [3]; 5.01 µM (active) in assay [4]; 12.6 µM (active) in [5]; 5.01 µM (active) in [6]. Moreover, the Potency was 6.31 µM (active) in [7], 5.01 µM (active) in [8], 5.62 µM (active) in assay [9] and 10 µM (active) in assay [10].

For the compound `O=c1[nH]c(=O)n(Cl)c(=O)n1Cl`, the Potency result in assay [1], in [2], in assay [3], in assay [4], in assay [5] and in [6] was “inactive” each time. Further, the Potency entry in assay [7], in assay [8], in [9] and in [10] was “inactive” each time.

As to `S=C=S`, the Potency entry in assay [1], in assay [2], in assay [3], in assay [4], in assay [5] and in assay [6] was “inactive” throughout. For the same compound, the Potency entry in assay [7], in assay [8], in [9] and in assay [10] was “inactive” in each case.

Take `COc1ccc2c3c1O[C@H]1C(=O)CC[C@H]4[C@@H](C2)N(C)CC[C@]314`: the Potency result in assay [1], in assay [2], in assay [3], in assay [4], in assay [5] and in assay [6] was “inactive” throughout. Besides, the Potency entry in assay [7], in assay [8], in [9] and in [10] was “inactive” each time.

In the case of `FC(F)OC(F)(F)C(F)Cl` (centres undefined), the Potency entry in [1], in assay [2], in assay [3], in [4], in [5] and in [6] was “inactive” in each case. Besides, the Potency entry in assay [7], in assay [8], in assay [9] and in assay [10] was “inactive” each time.

Regarding `ClC1C(Cl)C(Cl)C(Cl)C(Cl)C1Cl` (centres undefined), the Potency entry in assay [1], in [2], in assay [3], in assay [4], in assay [5] and in assay [6] was “inactive” each time. Further, the Potency entry in assay [7], in assay [8], in assay [9] and in assay [10] was “inactive” in each case.

As for `CC(N)Cc1ccc(O)cc1` (centres undefined), the Potency entry in assay [1], in assay [2], in assay [3], in assay [4], in assay [5] and in assay [6] was “inactive” in each case. Further, the Potency entry in assay [7], in assay [8], in assay [9] and in assay [10] was “inactive” throughout.

In the case of `C[N+]1(C)C2CCC1CC(OC(=O)c1c[nH]c3ccccc13)C2` (centres undefined), the Potency result in assay [1], in assay [2], in [3], in [4], in assay [5] and in assay [6] was “inactive” each time. Further, the Potency result in assay [7], in assay [8], in assay [9] and in [10] was “inactive” in each case.

Regarding `CCOC(=O)c1ccccc1C(=O)OCC`, the Potency result in assay [1], in assay [2], in assay [3], in assay [4], in assay [5] and in assay [6] was “inactive” throughout. The Potency result in [7], in assay [8], in assay [9] and in assay [10] was “inactive” in each case.

For `CCON=O`, the Potency entry in [1], in assay [2], in assay [3], in [4], in [5] and in assay [6] was “inactive” throughout. Also, the Potency result in assay [7], in [8], in assay [9] and in [10] was “inactive” in each case.

Turning to `O=C1CCO1`, the Potency entry in assay [1], in [2], in assay [3], in assay [4], in [5] and in [6] was “inactive” throughout. In addition, the Potency entry in assay [7], in assay [8] and in [9] was “inactive” in each case.

As to `O=P(O)(O)C(Cl)(Cl)P(=O)(O)O`, the Potency entry in assay [1], in [2], in assay [3], in assay [4], in assay [5] and in assay [6] was “inactive” each time. In addition, the Potency entry in [7], in assay [8], in assay [9] and in assay [10] was “inactive” each time.

For the compound `O=CC=O`, the Potency result in assay [1], in assay [2], in assay [3], in assay [4], in assay [5] and in [6] was “inactive” throughout. The Potency entry in assay [7], in assay [8], in assay [9] and in assay [10] was “inactive” throughout.

With `CC(=O)OO`, the Potency result in [1], in assay [2], in assay [3], in assay [4], in assay [5] and in [6] was “inactive” each time. Besides, the Potency entry in [7], in [8], in [9] and in assay [10] was “inactive” each time.

Turning to `CC[N+](C)(CC)CCOC(=O)C(O)(c1ccccc1)c1ccccc1`, the Potency entry in assay [1], in [2], in [3], in assay [4], in assay [5] and in [6] was “inactive” throughout. The Potency result in assay [7], in [8], in [9] and in assay [10] was “inactive” each time.

On to `NCC(O)c1cccc(O)c1` (centres undefined), for which the Potency entry in [1], in assay [2], in assay [3], in [4], in assay [5] and in assay [6] was “inactive” throughout. In addition, the Potency result in assay [7], in assay [8], in assay [9] and in assay [10] was “inactive” in each case.

In the case of `O=C/C=C/c1ccccc1`, the Potency result in assay [1], in assay [2], in assay [3], in [4], in assay [5] and in assay [6] was “inactive” each time. The Potency entry in [7], in [8], in [9] and in assay [10] was “inactive” throughout.

Turning to `CCC(C)(S(=O)(=O)CC)S(=O)(=O)CC`, the Potency result in [1], in assay [2], in assay [3], in [4], in [5] and in assay [6] was “inactive” throughout. The Potency entry in assay [7], in assay [8], in assay [9] and in [10] was “inactive” each time.

Regarding `C[C@H]1CC[C@@H]2[C@@H](C)[C@H]3[C@H](C[C@H]4[C@@H]5CC=C6CC(O[C@@H]7O[C@H](CO)[C@H](O)[C@H](O[C@@H]8O[C@H](CO)[C@@H](O)[C@H](O)[C@H]8O)[C@H]7O[C@H]7O[C@@H](C)[C@H](O)[C@@H](O)[C@H]7O)CC[C@]6(C)[C@H]5CC[C@]34C)N2C1` (some centres undefined), the Potency result in assay [1], in assay [2], in assay [3], in assay [4], in assay [5] and in [6] was “inactive” in each case. Further, the Potency entry in assay [7], in assay [8], in assay [9] and in assay [10] was “inactive” each time.

`ClC=C(Cl)Cl`: the Potency result in [1], in assay [2], in assay [3], in assay [4], in assay [5] and in [6] was “inactive” throughout. The Potency entry in [7], in assay [8], in [9] and in assay [10] was “inactive” each time.

In the case of `CN1C2CCC1CC(OC(c1ccccc1)c1ccc(Cl)cc1)C2` (centres undefined), the Potency in assay [1] is 11.2 µM (active); in assay [2], 6.01 µM (active); in assay [3] it was 12.6 µM (active); in assay [4] it was 3.55 µM (active); in assay [5] it was 12.6 µM (active); in assay [6], 11.2 µM (active). In addition, the Potency in assay [7] is 8.91 µM (active); in assay [8], 10 µM (active); in [9], 12.6 µM (active); in [10], 3.98 µM (active).

As for `CNC(=O)OCC[N+](C)(C)C`, the Potency result in assay [1], in assay [2], in assay [3], in assay [4], in [5] and in assay [6] was “inactive” in each case. The Potency result in assay [7], in [8], in [9] and in assay [10] was “inactive” throughout.

As to `O=C1CC[C@@]2(O)C3Cc4ccc(O)c5c4C2(CCN3CC2CC2)[C@H]1O5` (some centres undefined), the Potency result in [1], in assay [2], in [3], in [4], in assay [5] and in [6] was “inactive” each time. Moreover, the Potency entry in assay [7], in assay [8], in [9] and in [10] was “inactive” in each case.
